Measurements taken from PubChem BioAssay (EPA / NIEHS).
Results filed as inconclusive are left out. Calls of active or inactive are those of the source. The calls were made as follows, unless noted: active = hit-call score of the fitted dose curve at least 0.9, where 1 is the maximum; inactive = score below 0.9.

Assays:
[1] = ATG_NFI_CIS: Attagene CIS-FACTORIAL HepG2 Assay for human Nuclear Factor I (NFI) (AID 2282989); conditions: HepG2 cis-regulatory reporter, NFI response element transcription; actives raise or lower the signal
How it was run: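 Cells: human liver HepG2, transiently transfected with promoter-regulated reporter transcription units. Exposure 24 h. Detection: fluorescent RT-PCR products separated by capillary electrophoresis, normalised to DMSO negative control.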

[2] = molecular target: Myc proto-oncogene protein (Homo sapiens) (UniProt P01106); test: ATG_Myc_CIS: Attagene CIS-FACTORIAL HepG2 Assay for human Myelocytomatosis (Myc) Proto-Oncogene Transcription Factor (AID 2282990); conditions: HepG2, Attagene cis-reporter transcription factor activity; actives raise or lower the signal
Chain of Myc proto-oncogene protein (Homo sapiens) (P01106 whole entry, looked up): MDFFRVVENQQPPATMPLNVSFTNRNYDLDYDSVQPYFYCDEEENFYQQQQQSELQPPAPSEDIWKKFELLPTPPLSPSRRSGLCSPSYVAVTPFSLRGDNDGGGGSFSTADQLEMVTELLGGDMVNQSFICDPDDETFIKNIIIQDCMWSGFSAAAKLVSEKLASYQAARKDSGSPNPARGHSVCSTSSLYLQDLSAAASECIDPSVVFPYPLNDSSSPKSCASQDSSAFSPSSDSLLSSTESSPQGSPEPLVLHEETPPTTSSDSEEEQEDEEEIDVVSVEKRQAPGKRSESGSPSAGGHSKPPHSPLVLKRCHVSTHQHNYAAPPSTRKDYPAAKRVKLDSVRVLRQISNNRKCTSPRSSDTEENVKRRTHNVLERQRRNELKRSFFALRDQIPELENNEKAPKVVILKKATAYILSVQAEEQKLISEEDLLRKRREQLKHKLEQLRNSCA
How it was run: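 Transiently transfected HepG2 cells bearing cis-promoter reporter units for endogenous transcription factors; 24 h exposure. Reporter mRNA measured by RT-PCR, 6-FAM primer extension, HpaI cut and capillary electrophoresis; bidirectional fit relative to DMSO.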

[3] = ATG_NF_kB_CIS: Attagene CIS-FACTORIAL HepG2 Assay for human Nuclear Factor Kappa B (NF-kB) (AID 2282991); conditions: HepG2 Attagene cis-factorial NF-kB reporter mRNA; actives raise or lower the signal
How it was run: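 Endogenous transcription factor activity in HepG2 was captured via cis-regulated reporter constructs; after 24 h dosing, reporter mRNA was reverse-transcribed, amplified, fluorescently labelled and sized by capillary electrophoresis, with activity fitted bidirectionally relative to DMSO.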

[4] = ATG_NRF2_ARE_CIS: Attagene CIS-FACTORIAL HepG2 Assay for human Nuclear Factor Erythroid 2 Related Factor 2 (NFR2) response to Antioxidant Response Elements (ARE) (AID 2282992); conditions: HepG2 Attagene ARE/NRF2 reporter, transcription factor activity; actives raise or lower the signal;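 as to AC50: reporter mRNA level measured by RT-PCR and capillary electrophoresis fluorescence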
How it was run: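 Fluorescence intensity of reporter-specific cDNA fragments, separated by capillary electrophoresis, reflects mRNA induction in transfected HepG2 cells at 24 h. Activity is fitted bidirectionally, DMSO serving as baseline.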

[5] = ATG_Oct_MLP_CIS: Attagene CIS-FACTORIAL HepG2 Assay for human Octamer-Binding Transcription Factor (Oct) (AID 2282993); conditions: HepG2 Attagene cis-factorial Oct reporter, mRNA; actives raise or lower the signal
How it was run: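 HepG2, transient MRTU transfection, cis promoter elements; 24 h dosing; RT-PCR/CE fluorescence read-out of reporter mRNA; fit both directions vs DMSO.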

[6] = molecular target: Cellular tumor antigen p53 (Homo sapiens) (UniProt P04637); test: ATG_p53_CIS: Attagene CIS-FACTORIAL HepG2 Assay for human p53 Transcription Factor (AID 2282994); conditions: HepG2 p53 cis-element reporter, Attagene mRNA; actives raise or lower the signal
Chain of Cellular tumor antigen p53 (Homo sapiens) (P04637 whole entry, looked up): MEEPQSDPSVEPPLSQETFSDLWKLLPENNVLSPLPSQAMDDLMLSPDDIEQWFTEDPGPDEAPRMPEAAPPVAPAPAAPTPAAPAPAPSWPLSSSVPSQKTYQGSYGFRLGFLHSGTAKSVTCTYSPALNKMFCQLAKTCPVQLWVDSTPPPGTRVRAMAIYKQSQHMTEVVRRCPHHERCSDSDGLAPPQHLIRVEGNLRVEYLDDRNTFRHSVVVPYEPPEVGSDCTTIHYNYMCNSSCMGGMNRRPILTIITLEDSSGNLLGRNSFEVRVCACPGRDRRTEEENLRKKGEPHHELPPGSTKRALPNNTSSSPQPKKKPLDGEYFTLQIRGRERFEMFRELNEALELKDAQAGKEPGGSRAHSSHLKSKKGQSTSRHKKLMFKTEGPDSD
How it was run: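 Transiently transfected HepG2 (multiple cis reporter transcription units); exposure 24 h; reporter RNA via RT-PCR, 6-FAM extension, 2 h HpaI digest at 37 C, CE detection; DMSO baseline.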

[7] = BSK_3C_TissueFactor: BioMAP Diversity Plus: 3C Assay for Tissue Factor Biomarker Activity (AID 2282997); conditions: BioMAP 3C HUVEC, tissue factor biomarker readout; actives raise or lower the signal
How it was run: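 After a 24 h chemical exposure of primary human umbilical vein endothelial cells, Tissue Factor levels were quantified by ELISA.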

[8] = BSK_3C_uPAR: BioMAP Diversity Plus: 3C Assay for Urokinase-type plasminogen activator receptor (uPAR) Biomarker Activity (AID 2282998); conditions: BioMAP 3C HUVEC, uPAR biomarker ELISA; actives raise or lower the signal
How it was run: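 A multiplexed primary-cell system built on human umbilical vein endothelium was used, with chemical present for 24 h before reading. Cell-surface uPAR was detected by ELISA; signal change in either direction counted against DMSO.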

[9] = BSK_3C_VCAM1: BioMAP Diversity Plus: 3C Assay for Vascular cell adhesion molecule 1 (VCAM1) Biomarker Activity (AID 2282999); conditions: BioMAP 3C HUVEC, VCAM1 ELISA, cytokine-stimulated; actives raise or lower the signal
How it was run: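 HUVEC primary cells, 24 h compound exposure; VCAM-1 by ELISA; gain/loss of signal fitted bidirectionally vs DMSO baseline.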

[10] = BSK_4H_Eotaxin3: BioMAP Diversity Plus: 4H Assay for Eotaxin 3 Biomarker Activity (AID 2283000); conditions: primary human endothelial cells (HUVEC); actives raise or lower the signal;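 also: CCL26 protein level quantified by ELISA in parallel with SRB cytotoxicity check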
How it was run: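 Chemicals were added to human umbilical vein endothelium cultures, and Eotaxin-3 was quantified by ELISA at 24 h. Values were derived by bidirectional fitting with DMSO serving as negative control and activity baseline.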

[11] = molecular target: human Peroxisome Proliferator-activated Receptor delta (PPARd), PPARD (gene 5467) (UniProt Q03181); test: ATG_PPARd_TRANS: Attagene TRANS-FACTORIAL HepG2 Assay for human Peroxisome Proliferator-activated Receptor delta (PPARd) (AID 2283002; active = hit-call score of the fitted dose curve at least 0.9, where 1 is the maximum)
Chain of human Peroxisome Proliferator-activated Receptor delta (PPARd), PPARD (gene 5467) (Q03181 whole entry, looked up, the tested form may be a part): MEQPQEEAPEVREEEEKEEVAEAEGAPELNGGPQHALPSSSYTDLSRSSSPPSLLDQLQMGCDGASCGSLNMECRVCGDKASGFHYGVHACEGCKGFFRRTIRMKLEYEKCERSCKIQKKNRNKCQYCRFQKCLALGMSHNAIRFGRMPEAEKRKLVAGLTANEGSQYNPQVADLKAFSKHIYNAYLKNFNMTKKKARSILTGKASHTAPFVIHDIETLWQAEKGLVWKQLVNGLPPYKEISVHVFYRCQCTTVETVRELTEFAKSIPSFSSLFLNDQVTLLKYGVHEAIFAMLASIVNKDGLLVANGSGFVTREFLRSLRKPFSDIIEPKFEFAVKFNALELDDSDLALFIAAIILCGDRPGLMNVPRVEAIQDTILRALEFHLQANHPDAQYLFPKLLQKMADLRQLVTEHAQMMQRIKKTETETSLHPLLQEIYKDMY
How it was run: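 HepG2 cells transiently transfected with GAL4-UAS multiplexed reporter units driven by exogenous chimeric NR-GAL4 proteins; 24 h compound exposure. Reporter mRNA measured by RT-PCR, 6-FAM primer extension, HpaI digestion and capillary electrophoresis; gain of signal fitted relative to DMSO.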

[12] = read-out: Intercellular Adhesion Molecule 1 (ICAM1), ICAM1 (gene 3383); test: BSK_3C_ICAM1: BioMAP Diversity Plus: 3C Assay for Intercellular Adhesion Molecule 1 (ICAM1) Biomarker Activity (AID 2283003); conditions: primary human endothelial cells (HUVEC); actives raise or lower the signal
How it was run: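 ELISA read-out of ICAM-1; HUVEC (primary human), 3C system, 24 h post-dosing; bidirectional fit vs DMSO baseline.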

[13] = molecular target: human Retinoic Acid Receptor beta (RARb), RARB (gene 5915) (UniProt P10826); test: ATG_RARb_TRANS: Attagene TRANS-FACTORIAL HepG2 Assay for human Retinoic Acid Receptor beta (AID 2283004; active = hit-call score of the fitted dose curve at least 0.9, where 1 is the maximum)
Chain of human Retinoic Acid Receptor beta (RARb), RARB (gene 5915) (P10826 whole entry, looked up): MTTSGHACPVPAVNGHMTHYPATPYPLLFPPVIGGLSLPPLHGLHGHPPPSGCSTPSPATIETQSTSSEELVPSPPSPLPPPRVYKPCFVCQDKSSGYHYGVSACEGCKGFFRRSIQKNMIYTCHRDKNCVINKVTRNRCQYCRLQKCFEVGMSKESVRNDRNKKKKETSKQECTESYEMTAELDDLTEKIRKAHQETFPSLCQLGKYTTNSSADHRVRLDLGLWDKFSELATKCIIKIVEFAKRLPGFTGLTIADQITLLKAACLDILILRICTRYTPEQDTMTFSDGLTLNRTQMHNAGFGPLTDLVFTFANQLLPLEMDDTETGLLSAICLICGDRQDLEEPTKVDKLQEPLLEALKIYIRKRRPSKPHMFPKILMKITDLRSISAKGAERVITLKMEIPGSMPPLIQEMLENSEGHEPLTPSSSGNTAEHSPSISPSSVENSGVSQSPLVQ
How it was run: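 Transient transfection of HepG2 with multiple reporter units → chemical dosing, 24 h → total RNA isolation → RT with oligo(dT) → reporter-specific PCR, 6-FAM primer extension, HpaI digest → capillary electrophoresis. Positive direction vs DMSO control.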

[14] = molecular target: Retinoic acid receptor alpha (Homo sapiens) (UniProt P10276); test: ATG_RARa_TRANS: Attagene TRANS-FACTORIAL HepG2 Assay for human Retinoic Acid Receptor alpha (RARa) (AID 2283005; active = hit-call score of the fitted dose curve at least 0.9, where 1 is the maximum)
Chain of Retinoic acid receptor alpha (Homo sapiens) (P10276 whole entry, looked up, the tested form may be a part): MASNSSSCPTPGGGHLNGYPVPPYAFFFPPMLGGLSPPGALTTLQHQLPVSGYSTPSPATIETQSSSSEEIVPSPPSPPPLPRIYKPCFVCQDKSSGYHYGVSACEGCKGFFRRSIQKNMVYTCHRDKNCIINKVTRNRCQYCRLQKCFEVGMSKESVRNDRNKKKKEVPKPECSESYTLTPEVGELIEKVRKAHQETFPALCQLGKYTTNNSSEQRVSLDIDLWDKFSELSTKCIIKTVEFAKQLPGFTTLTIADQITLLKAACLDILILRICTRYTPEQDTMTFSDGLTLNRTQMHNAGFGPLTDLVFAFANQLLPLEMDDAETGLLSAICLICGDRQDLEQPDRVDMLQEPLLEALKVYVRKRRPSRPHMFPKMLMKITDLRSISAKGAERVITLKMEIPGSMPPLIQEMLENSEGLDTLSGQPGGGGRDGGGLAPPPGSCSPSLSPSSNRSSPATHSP
How it was run: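 HepG2 transiently transfected with multiplex GAL4-UAS reporter units including a human RARa–GAL4 chimera; 24 h compound exposure. Reporter mRNA quantified by RT-PCR, 6-FAM labeling and capillary electrophoresis; gain of signal versus DMSO.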

[15] = BSK_3C_Proliferation: Cell Proliferation Assessment in the BioMAP Diversity Plus: 3C Assay (AID 2283006); conditions: primary human endothelial cells (HUVEC);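 as to AC50: potency may reflect either rise or fall in cell number versus DMSO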
How it was run: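 HUVEC, sub-confluent; 48 h chemical exposure; 10% TCA fix, 0.1% SRB stain, A560 total protein. Gain or loss of signal fitted both directions vs DMSO control.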

[16] = molecular target: Peroxisome proliferator-activated receptor gamma (Homo sapiens) (UniProt P37231); test: ATG_PPARg_TRANS: Attagene TRANS-FACTORIAL HepG2 Assay for human Peroxisome Proliferator-activated Receptor-gamma (PPARg) (AID 2283007; active = hit-call score of the fitted dose curve at least 0.9, where 1 is the maximum)
Chain of Peroxisome proliferator-activated receptor gamma (Homo sapiens) (P37231 whole entry, looked up, the tested form may be a part): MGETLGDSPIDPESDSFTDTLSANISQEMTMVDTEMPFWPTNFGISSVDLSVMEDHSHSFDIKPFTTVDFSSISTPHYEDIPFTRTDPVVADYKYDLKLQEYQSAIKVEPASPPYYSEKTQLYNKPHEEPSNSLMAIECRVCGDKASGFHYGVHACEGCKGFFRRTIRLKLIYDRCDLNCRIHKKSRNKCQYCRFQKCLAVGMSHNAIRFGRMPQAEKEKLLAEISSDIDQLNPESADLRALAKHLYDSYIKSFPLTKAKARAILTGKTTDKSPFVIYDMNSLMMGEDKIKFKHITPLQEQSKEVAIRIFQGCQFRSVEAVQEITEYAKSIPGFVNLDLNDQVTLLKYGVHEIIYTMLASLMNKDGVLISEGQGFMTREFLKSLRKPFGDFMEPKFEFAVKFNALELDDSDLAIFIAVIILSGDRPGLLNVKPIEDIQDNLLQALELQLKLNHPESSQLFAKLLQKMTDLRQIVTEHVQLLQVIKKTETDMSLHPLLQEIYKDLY
How it was run: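 A TRANS-format multiplexed reporter assay measures activity of an exogenous chimeric NR-Gal4 protein in HepG2 cells. After 24 h of chemical exposure, reporter transcripts are amplified, fluorescently labelled and sized by capillary electrophoresis, with gain of signal scored against DMSO.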

[17] = molecular target: Nuclear receptor subfamily 1 group I member 2 (Homo sapiens) (UniProt O75469); test: ATG_PXR_TRANS: Attagene TRANS-FACTORIAL HepG2 Assay for human Pregnane X Receptor (PXR) (AID 2283008; active = hit-call score of the fitted dose curve at least 0.9, where 1 is the maximum)
Chain of Nuclear receptor subfamily 1 group I member 2 (Homo sapiens) (O75469 whole entry, looked up, the tested form may be a part): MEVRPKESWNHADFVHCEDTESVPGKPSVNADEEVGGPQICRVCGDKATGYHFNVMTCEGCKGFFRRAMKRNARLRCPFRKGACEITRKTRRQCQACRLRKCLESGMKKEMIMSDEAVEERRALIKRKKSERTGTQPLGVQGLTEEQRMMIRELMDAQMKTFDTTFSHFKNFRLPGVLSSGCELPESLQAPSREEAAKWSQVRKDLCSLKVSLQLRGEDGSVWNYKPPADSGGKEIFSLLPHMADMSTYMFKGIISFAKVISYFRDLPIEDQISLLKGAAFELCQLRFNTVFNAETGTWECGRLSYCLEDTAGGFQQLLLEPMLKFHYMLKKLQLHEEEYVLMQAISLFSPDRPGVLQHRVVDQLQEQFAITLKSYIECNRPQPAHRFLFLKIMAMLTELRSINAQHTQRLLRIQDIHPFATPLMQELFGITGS
How it was run: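 Transient HepG2 transfectants carrying multiplexed reporter transcription units; PXR activity read through a Gal4 chimera. 24 h exposure. RT-PCR/CE fluorescence; upward curve fit referenced to DMSO.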

[18] = molecular target: human RAR-related Orphan Receptor beta (RORb), RORB (gene 6096) (UniProt Q92753); test: ATG_RORb_TRANS: Attagene TRANS-FACTORIAL HepG2 Assay for human RAR-related Orphan Receptor beta (RORb) (AID 2283010; active = hit-call score of the fitted dose curve at least 0.9, where 1 is the maximum)
Chain of human RAR-related Orphan Receptor beta (RORb), RORB (gene 6096) (Q92753 whole entry, looked up, the tested form may be a part): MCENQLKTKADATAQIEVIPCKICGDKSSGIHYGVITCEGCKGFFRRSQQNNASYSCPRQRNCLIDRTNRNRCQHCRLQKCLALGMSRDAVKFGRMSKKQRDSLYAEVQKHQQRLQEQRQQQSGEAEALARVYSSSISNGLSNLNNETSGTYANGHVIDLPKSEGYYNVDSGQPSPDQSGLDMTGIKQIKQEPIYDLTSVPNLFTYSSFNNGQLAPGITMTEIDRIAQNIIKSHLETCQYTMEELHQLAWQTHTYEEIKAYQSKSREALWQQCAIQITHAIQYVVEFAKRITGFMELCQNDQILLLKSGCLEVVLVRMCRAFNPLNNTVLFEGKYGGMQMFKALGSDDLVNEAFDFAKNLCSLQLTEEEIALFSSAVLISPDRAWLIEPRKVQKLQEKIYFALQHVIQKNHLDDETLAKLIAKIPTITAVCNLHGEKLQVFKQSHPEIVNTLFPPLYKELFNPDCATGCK
How it was run: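 HepG2, transient MRTU transfection (GAL4-UAS reporters, exogenous NR-Gal4 chimeras); 24 h compound exposure; total RNA → RT-PCR → 6-FAM primer extension → HpaI digest → CE fluorescence. Positive direction vs DMSO baseline.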

[19] = molecular target: human Peroxisome Proliferator-activated Receptor alpha (PPARa), PPARA (gene 5465) (UniProt Q07869); test: ATG_PPARa_TRANS: Attagene TRANS-FACTORIAL HepG2 Assay for human Peroxisome Proliferator-activated Receptor alpha (PPARa) (AID 2283001; active = hit-call score of the fitted dose curve at least 0.9, where 1 is the maximum)
Chain of human Peroxisome Proliferator-activated Receptor alpha (PPARa), PPARA (gene 5465) (Q07869 whole entry, looked up, the tested form may be a part): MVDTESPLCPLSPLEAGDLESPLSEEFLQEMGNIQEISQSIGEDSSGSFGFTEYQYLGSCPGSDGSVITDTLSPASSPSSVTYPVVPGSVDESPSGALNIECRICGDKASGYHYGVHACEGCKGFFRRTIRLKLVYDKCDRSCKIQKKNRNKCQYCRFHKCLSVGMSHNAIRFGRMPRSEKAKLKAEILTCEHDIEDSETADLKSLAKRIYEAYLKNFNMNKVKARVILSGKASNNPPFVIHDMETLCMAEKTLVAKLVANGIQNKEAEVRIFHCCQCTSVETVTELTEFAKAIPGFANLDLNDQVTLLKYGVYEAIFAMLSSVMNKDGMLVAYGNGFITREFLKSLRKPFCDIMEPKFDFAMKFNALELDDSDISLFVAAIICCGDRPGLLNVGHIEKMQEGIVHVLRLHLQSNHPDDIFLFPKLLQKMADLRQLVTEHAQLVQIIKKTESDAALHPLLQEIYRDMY
How it was run: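 Transient HepG2 transfection, GAL4-UAS reporters, NR-Gal4 chimeras; 24 h compound exposure. Readout: reporter transcripts by RT-PCR, 6-FAM primer extension, HpaI digest, capillary electrophoresis. Positive direction vs DMSO baseline.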

[20] = molecular target: human Retinoic Acid Receptor gamma (RARg), RARG (gene 5916) (UniProt P13631); test: ATG_RARg_TRANS: Attagene TRANS-FACTORIAL HepG2 Assay for human Retinoic Acid Receptor gamma (RARg) (AID 2283009; active = hit-call score of the fitted dose curve at least 0.9, where 1 is the maximum)
Chain of human Retinoic Acid Receptor gamma (RARg), RARG (gene 5916) (P13631 whole entry, looked up, the tested form may be a part): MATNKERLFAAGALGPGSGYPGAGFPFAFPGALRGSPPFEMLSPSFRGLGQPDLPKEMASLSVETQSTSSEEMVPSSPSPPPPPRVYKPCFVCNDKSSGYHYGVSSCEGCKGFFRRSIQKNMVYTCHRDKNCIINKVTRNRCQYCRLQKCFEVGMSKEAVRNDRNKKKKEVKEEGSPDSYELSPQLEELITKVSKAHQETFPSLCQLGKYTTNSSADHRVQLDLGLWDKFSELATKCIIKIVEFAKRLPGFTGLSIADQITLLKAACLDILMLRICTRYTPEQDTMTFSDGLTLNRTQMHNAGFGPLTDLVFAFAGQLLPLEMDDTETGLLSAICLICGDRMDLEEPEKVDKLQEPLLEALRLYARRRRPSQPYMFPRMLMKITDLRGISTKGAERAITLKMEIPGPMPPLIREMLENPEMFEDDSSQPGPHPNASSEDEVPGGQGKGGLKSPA
How it was run: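 Readout: reporter transcript levels via RT-PCR, 6-FAM primer-extension labelling, HpaI digestion and capillary electrophoresis. Cells: HepG2 carrying transfected RARg-GAL4 chimera plus UAS reporter set. Dosing 24 h; DMSO negative control.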

Measured: AC50

CCOP(=S)(OCC)SCCSCC
active: [4] 33.7 µM
not listed: [18] | [19] | [20]
inactive: all other assays above

CC(C)[C@H](C(=O)O[C@H](C#N)c1cccc(Oc2ccccc2)c1)c1ccc(Cl)cc1
active: [4] 0.938 µM | [15] 6.57 µM | [16] 9.37 µM | [17] 5 µM
not listed: [13] | [14] | [18] | [19] | [20]
inactive: all other assays above

CN(C)NC(=O)CCC(=O)O
not listed: [13] | [17] | [19] | [20]
inactive: all other assays above

CNC(=O)ON=C(SC)C(=O)N(C)C
active: [4] 24.9 µM | [5] 18.9 µM
not listed: [13] | [14] | [17] | [19] | [20]
inactive: all other assays above

CCCCOC(=O)[C@@H](C)Oc1ccc(Oc2ccc(C#N)cc2F)cc1
not listed: [13] | [14] | [20]
inactive: all other assays above

CCOP(=S)(OCC)OC(Cl)C(Cl)(Cl)Cl (centres undefined)
active: [3] 26.4 µM | [4] 50 µM | [5] 29.2 µM | [9] 14.6 µM | [15] 32.1 µM
not listed: [19]
inactive: all other assays above

COc1ccc(C(=CC(=O)N2CCOCC2)c2ccc(Cl)cc2)cc1OC
active: [4] 8.76 µM | [5] 13.8 µM | [8] 12.7 µM
not listed: [13] | [14] | [18] | [19] | [20]
inactive: all other assays above
